Screening results deposited in PubChem by National Center for Advancing Translational Sciences (NCATS).
A selection: hits, their analogues and other compounds. The true share with any hit is near 19%.
HT1080-NT tox – qHTS for induction of synthetic lethality in tumor cells producing 2HG: qHTS for the HT-1080-NT fibrosarcoma cell line. AID 686970, 2013. 360,000 tested, 1.6% active. HT-1080-NT fibrosarcoma viability, CellTiter-Glo ATP luminescence, 48 h. Potency, µM (highest dose often 46.1 µM), for the others: top-dose activity, negative = less viability, usual class: cytotoxic;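 note: NT is the 2HG producing partner of a matched IDH1 knockdown line; potency is the fitted concentration of half-maximal effect; 0% = DMSO-treated cells and -100% = media-only wells without cells; nearly all actives have a fitted effect of over 55% in size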
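Fibrosarcoma NT cells, 750 per well in 5% FBS RPMI, were exposed to compound for 48 hours. Viability: CellTiter-Glo luminescence.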
DT40 TDP1 CPT – qHTS for Inhibitors of human tyrosyl-DNA phosphodiesterase 1 (TDP1): qHTS in cells in presence of CPT; 420,000 tested, 12% active; chicken DT40 Tdp1-/-;hTDP1 cells + 20 nM CPT, ATP luminescence, 48 h; Potency, µM (titrated, usually from 46.2 µM), for the others: top-dose activity change, negative = growth inhibition, most hits filed as inhibitors; AID 686979, 2013; note: potency is the fitted concentration of half-maximal effect; nearly all actives have a fitted effect of over 55% in size
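Chicken DT40 Tdp1-/- cells stably complemented with human TDP1 were seeded at 400 cells/well in medium containing 20 nM camptothecin, exposed to pin-transferred compounds, and grown at 37 °C for at least 48 hr. Viability was read as ATP luminescence.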
HT1080 IDH1KD tx – qHTS for induction of synthetic lethality in tumor cells producing 2HG: qHTS for the HT-1080-IDH1KD cell line; HT-1080 IDH1 knockdown viability, ATP luminescence, 48 h; Potency, µM (top dose mostly 46.1 µM), for inactives: at the highest dose activity, negative = toxicity, actives largely listed as cytotoxic; 360,000 tested, 2% active;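 note: potency is the fitted concentration of half-maximal effect; 0% = DMSO wells and -100% = cell-free medium wells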
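CellTiter-Glo luminescence after 48 h compound exposure at 37 degrees C of IDH1-knockdown HT-1080 cells in 5% FBS RPMI. %Activity scaled between DMSO wells and cell-free media wells, with curves fitted and assigned curve classes.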
DT40 TDP1 no CPT – qHTS for Inhibitors of human tyrosyl-DNA phosphodiesterase 1 (TDP1): qHTS in cells in absence of CPT; DT40 Tdp1-/- hTDP1 cells, no CPT, ATP luminescence, 48 h; Potency, µM (highest dose often 46.2 µM), without a hit: at the top dose activity change, negative = growth inhibition, hits mostly inhibitors; 420,000 tested, 15% active; note: potency is the fitted concentration of half-maximal effect; nearly all actives have a fitted effect of over 55% in size
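Stably hTDP1-transfected Tdp1-null chicken DT40 cells were treated with library compounds minus camptothecin and grown for at least 48 hr at 37 °C, after which cellular ATP was quantified by luminescence.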
IL1B secr inh – qHTS for Inhibitors of Inflammasome Signaling: IL-1-beta AlphaLISA Primary Screen. THP-1 LPS/ATP IL-1B secretion, AlphaLISA, 16 h; active compounds read low. activity change, % at 57.5 µM. 360,000 tested, 4.7% active; in the data active = activity change below about -50%; inconclusive = mostly about -30% to -49%
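THP-1 cells pretreated 1 hr with compounds (up to 57.5 uM final), then stimulated with LPS (250 ng/mL final) plus ATP (1.25 mM final); secreted IL-1B measured by AlphaLISA after 16 hr, decreased signal indicating inhibition.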
ELG1 repair inh – qHTS screen for small molecules that inhibit ELG1-dependent DNA repair in human embryonic kidney (HEK293T) cells expressing luciferase-tagged ELG1; HEK293T ELG1-luciferase reporter, luminescence, 16 h; DNA damage induced by 5-fluorouridine; Potency, µM (series often up to 46.1 µM), inactives show at the top dose activity change, negative = inhibition, hits mostly inhibitors; 330,000 tested, 2.3% active; note: potency is the fitted concentration of half-maximal effect; nearly all actives have a fitted effect of over 55% in size
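HEK293T cells expressing luciferase-tagged ELG1 (2,000/well) received 5-Fluorouridine plus compound or DMSO for 16 hr at 37 °C. Luciferase was read by ONE-Glo luminescence after 30 min at room temperature.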
Numbers without * were called inactive; i = inactive; u = inconclusive; x = no result given. Unless noted, calls come from the whole dose curve; as a rule, active = well fitted curve in the direction sought with a large enough effect; inconclusive = small, poorly fitted or top-dose-only effect, or another doubt; inactive = no such curve, though single readings can be large; an effect the other way counts as inactive or inconclusive. Unless noted, % is set by controls: 0 for no effect and ±100 for the full control effect.

SMILES	HT1080-NT tox	DT40 TDP1 CPT	HT1080 IDH1KD tx	DT40 TDP1 no CPT	IL1B secr inh	ELG1 repair inh
O[C@@H](CNC[C@H](O)[C@H]1CCc2cc(F)ccc2O1)[C@@H]1CCc2cc(F)ccc2O1	x	6.7µM*	x	4.2µM*	x	x
O=C(c1cc(-c2ccc(Cl)cc2)on1)N(Cc1ccc(F)cc1)Cc1ccco1	x	u	x	21µM*	x	x
COc1ccc(C(=O)N2CCC3(CC2)CN(c2ncccn2)C3)cc1	x	-7%	x	-24%	x	x
CCCSc1ccc([C@@H]2[C@H]3C(=O)N(CC)C(=O)[C@H]3[C@]3(C(=O)OC)CCCN23)cc1OC	3%	u	-3%	u	-8	-1%
Fc1ccc(-[n+]2nc(Nc3ccccc3)sc2-c2c3ccccc3cc3ccccc23)cc1	21µM*	5.8µM*	23µM*	3.7µM*	-89*	4.6µM*
C[C@H]1CCC[C@]2(C)C[C@H]3OC(=O)C(CN4CCCCCC4)[C@H]3C=C12 (stereo partly specified)	16µM*	u	u	u	-98*	u
Cc1nc([N+](=O)[O-])cn1CC(O)c1ccc2c(c1)OCO2 (stereo unspecified)	x	-11%	x	4%	x	x
CCOC(=O)C1(C)CCN1C(=O)c1ccc(N(C)C)cc1 (stereo unspecified)	17%	-13%	20%	-11%	0	x
O=C(NCc1ccco1)C(c1ccccc1)N(Cc1ccccc1)C(=O)Cn1nnc2ccccc21 (stereo unspecified)	-8%	u	-4%	u	u	18µM*
C=CCn1c(SCC(=O)Nc2ccc(C(=O)O)cc2)nc2scc(-c3ccccc3)c2c1=O	3%	6%	-12%	-6%	-13	-1%
CC(C)=NNc1nc2c(c(=O)n(C)c(=O)n2C)n1CCc1ccccc1	-28%	u	1%	-29%	-3	-10%
CCO[C@@H]1OC(C(=O)N2CCN(Cc3ccccc3)CC2)=C[C@H](c2csc3ccccc23)[C@H]1CCCO	u	13µM*	-23%	29µM*	-54*	-28%
CCc1ccccc1NC(=O)c1cc(=O)c2ccccc2o1	3%	-29%	10%	u	-1	30%
CC(C)C(Cl)=NOC(=O)Nc1ccc(S(N)(=O)=O)cc1	-1%	1.2µM*	u	2.6µM*	-99*	x
O=C(CSc1nnc(-c2cccc(F)c2)o1)Nc1nncs1	2%	1%	13%	1%	-10	u
O=C(CCNC(=O)c1ccccc1Cl)NCC(c1ccco1)N1CCCC1 (stereo unspecified)	1%	8%	3%	-15%	-1	11%
COc1ccc(CCNC(=O)CCCn2c(=O)c3cccn3c3cccnc32)c(OC)c1OC	5%	u	-6%	u	0	13µM*
FC(F)(F)c1nnc(Nc2ccc(Cl)cc2)s1	u	u	u	u	-7	10µM*
c1coc(-c2cc3nc(NCc4ccc5c(c4)OCO5)ccn3n2)c1	-5%	u	-12%	-18%	-12	x
COc1cccc(C2CC(=O)Nc3c2c(=O)nc2c(C)cccn32)c1OC (stereo unspecified)	x	-3%	x	-8%	x	x
CC1(C(=O)NS(=O)(=O)C2CC2)CCCN(C(=O)COc2ccccc2)C1 (stereo unspecified)	u	u	0%	u	40	x
COC(=O)C[C@H]1C=C[C@H](NC(=O)Nc2ccccc2OC)[C@@H](CO)O1	8%	3%	22%	-1%	-16	x
CC/C(=N\NC(=O)CNC(=O)/C=C/c1ccco1)c1ccccc1	11%	-5%	6%	-14%	12	-1%
CCOC(=O)c1ccccc1NC(=O)C1CCN(c2ncnc3sc(C)c(C)c23)CC1	-5%	23µM*	-6%	u	54	u
N#Cc1ccccc1OCC(O)CNCCNC(=O)Nc1ccccc1 (stereo unspecified)	x	-4%	x	-6%	x	x
SMILES	HT1080-NT tox	DT40 TDP1 CPT	HT1080 IDH1KD tx	DT40 TDP1 no CPT	IL1B secr inh	ELG1 repair inh
C[C@@H](NC(=O)c1ncn2c1c(=O)[nH]c1ccc(Br)cc12)c1ccccc1	12%	u	17%	21µM*	-18	x
O=C(N/N=C/c1ccc(-c2ccc(Cl)c(C(=O)O)c2)o1)c1cc2c(ccc3ccccc32)o1	-15%	23%	-24%	22%	2	5%
COc1ccc(/C=N/NC(=S)Nc2cccc(C(=O)O)c2)cc1OC	0%	9%	-4%	-6%	29	12%
O=C(NCC(c1ccc2c(c1)OCO2)N1CCOCC1)C(=O)Nc1cccc(Cl)c1 (stereo unspecified)	x	u	x	12µM*	x	x
CC(=O)Oc1ccccc1Cn1c(C)c(C(=O)NCc2cccc(Cl)c2)sc1=O	u	u	u	u	-25	x
COc1ccc(-c2cnnc(N/N=C/c3ccc(O)cc3)n2)cc1	-15%	u	-13%	12µM*	u	u
CCN1C[C@@H]2[C@@H]3C(=O)N(Cc4ccccc4)C(=O)[C@@H]3[C@](C)(C1=O)N2C(=O)c1ccc(Cl)cc1	3%	-7%	5%	-4%	-1	x
C/C(=N\Nc1nc2c(s1)CCCC2)c1ccccc1	u	16µM*	u	15µM*	-6	u
